Experimental data: the supplement of paper PMC6555819

How the values were obtained:
Test in all cases: PBM binding z-score (relative to random genomic background probes); higher = stronger binding; sequences stand for … in GC…GCGATTGACAGCGTAGAATGAAGG
[1] = system: FXR:RXRa (NR concentration 270 nM, RXRa partner concentration 90 nM)
How it was run: (§1)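 Binding z-scores take random background probes as their reference. They come from custom Agilent 4×180K protein-binding microarrays incubated 1 h with ligand-free nuclear receptor dimers, with antibodies against each partner (one per run) detecting binding. Scanned fluorescence was regression-normalized.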

[2] = system: LXRa:RXRa (NR concentration 270 nM, RXRa partner concentration 90 nM)
How it was run: as §1

[3] = system: LXRa homodimer (NR concentration 270 nM)
How it was run: as §1

[4] = system: LXRb:RXRa (NR concentration 270 nM, RXRa partner concentration 90 nM)
How it was run: as §1

[5] = system: LXRb homodimer (NR concentration 270 nM)
How it was run: as §1

[6] = system: PPARa:RXRa (NR concentration 270 nM, RXRa partner concentration 90 nM)
How it was run: as §1

[7] = system: PPARg:RXRa (NR concentration 180 nM, RXRa partner concentration 90 nM)
How it was run: as §1

[8] = system: PPARg:RXRa 270nM:90nM, anti-RXR (NR concentration 270 nM, RXRa partner concentration 90 nM)
How it was run: as §1

[9] = system: PPARg:RXRa 30nM:10nM, anti-RXR (NR concentration 30 nM, RXRa partner concentration 10 nM)
How it was run: as §1

[10] = system: PPARg:RXRa 90nM:30nM, anti-RXR (NR concentration 90 nM, RXRa partner concentration 30 nM)
How it was run: as §1

Row | Sequence | PBM binding z-score [1] | PBM binding z-score [2] | PBM binding z-score [3] | PBM binding z-score [4] | PBM binding z-score [5] | PBM binding z-score [6] | PBM binding z-score [7] | PBM binding z-score [8] | PBM binding z-score [9] | PBM binding z-score [10]
1 | CAAATTAGGTCAAAGGTCAAAGTCGAGCCAACCA | 8.64 | 7.33 | 6.11 | 7.29 | 3.55 | 7.52 | 14 | 11.2 | 13.6 | 13.7
2 | CCTACTGGGCAAAGGTCATTGATCAGTCAAAGCA | 4.96 | 5.6 | 3.49 | 4.8 | 0.805 | 5.63 | 8.03 | 7.54 | 5.9 | 7.6
3 | CCGACTGGGGCGAGGTTACCATAACGCACAGCCA | 0.344 | 0.809 | -0.212 | 0.84 | -0.662 | 1.49 | 1.16 | 1.05 | -0.243 | 0.417
4 | TAGCCTAGGTCAGCTCGGGCCAGTATACGCTATA | 2.43 | 1.05 | -0.68 | 0.599 | -1.22 | 1.66 | 0.605 | 0.958 | -0.317 | 0.418
5 | TACACAGGGTCAAAGGCCAGAGTACGAATGTCGA | 6.94 | 5.94 | 1.96 | 4.44 | 1.69 | 5.95 | 7.46 | 7.03 | 4.73 | 6.42
6 | CCTTACTGGTCACTCCAGGTTATAGCATCGGAGT | 0.959 | 4.64 | 1.95 | 1.39 | 0.798 | 0.503 | 0.265 | 0.0704 | 0.0345 | 0.0913
7 | ATCGAAAGGTCGAAGGTAAGTATACCCACCCGAA | 3.95 | 3.26 | 0.165 | 2.83 | 0.858 | 4.25 | 3.8 | 3.88 | 1.59 | 2.86
8 | ATCTCTAGATAAGACTCAGTTCAGTGAAGAACGC | -0.0405 | -0.109 | 0.034 | -0.147 | 0.392 | -0.438 | 0.0934 | -0.337 | 0.0965 | 0.00622
9 | GCTTACGGGTCAAAGGTGATAGCATGAATAGAAT | 6.24 | 4.59 | 0.0435 | 4.64 | 0.353 | 6.57 | 10.2 | 8.54 | 7.83 | 9.26
10 | AGTCAAAGTACATCTAGGTAACGTAAGATATGCT | -0.254 | -0.258 | -0.145 | -0.0982 | -0.223 | 0.359 | 1.35 | 0.631 | 0.46 | 0.326
11 | TTTCGGAGGACACGAAGGTCAGAGCTTTCCAGAG | 1.83 | 1.7 | 0.81 | 1.61 | -0.442 | 2.12 | 0.582 | 1.32 | 0.325 | 0.593
12 | ATCGCTAGGTAAAGATAGTTCAGTGAATGCAAAT | -0.496 | 3.12 | -0.0972 | 0.21 | -0.672 | -0.0926 | 0.0549 | -0.523 | -0.376 | -0.332
13 | TTACCAAGGTGAAGGTGGTTGATCCCTCTGTAGA | 0.468 | 0.457 | -0.29 | 0.0076 | -0.769 | 1.41 | 0.605 | 1.37 | 0.889 | 1.13
14 | ATATGTAGGTTAGCTGGGGTCATTCAAACTAGGC | 5.07 | 5.84 | 3.67 | 5.17 | 1.92 | 5.21 | 5.74 | 5.36 | 2.92 | 4.91
15 | CCTTACGGGTCACGAGGTTAAAGCACGACGAGCG | 7.54 | 4.81 | 0.696 | 4.3 | 0.192 | 6.28 | 7.86 | 7.25 | 3.78 | 6.28
16 | TTACCAAGGTGAAAGGTCGTAGATGCACGCCTTG | 3.65 | 3.02 | -0.241 | 2.66 | -0.86 | 5.51 | 8.66 | 8.09 | 7.58 | 8.56
17 | CGTCCAAGGTCAATACTAGGTCAGTGAAAGCATT | 6.7 | 5.42 | 3.65 | 4.71 | 1.55 | 5.33 | 4.52 | 4.7 | 2.1 | 3.73
18 | CAAACTACGTCACGAAAGGTCAAAGTCGAATGAC | 5.17 | 6.32 | 6.22 | 5.7 | 2.44 | 5.11 | 3.01 | 4.1 | 1.58 | 3
19 | CGAACTCGGTCATTGACAGGACAGTGAATAGTAA | 1.78 | 1.2 | 0.283 | 0.401 | -0.271 | 1.07 | 0.725 | 0.451 | -0.134 | 0.0163
20 | AATACAGGGTCACTAGGCCAGAGTAGGTACGAAT | 6.37 | 5.07 | 0.678 | 3.95 | 0.879 | 6.03 | 8.23 | 6.72 | 3.56 | 5.66
21 | ACAGACAGGTGATGAAGGCAACTCAGGCTATCAT | -0.379 | -0.449 | -0.41 | -0.706 | -0.333 | -0.357 | 0.764 | -0.331 | -0.116 | -0.446
22 | GATACAGGGTCAAGGCCAGAGAACGCGTATTGAT | 6.78 | 4.32 | 0.0774 | 3.59 | -0.239 | 5.57 | 5.91 | 5.64 | 2.25 | 4.54

Row | Sequence | PBM binding z-score [1] | PBM binding z-score [2] | PBM binding z-score [3] | PBM binding z-score [4] | PBM binding z-score [5] | PBM binding z-score [6] | PBM binding z-score [7] | PBM binding z-score [8] | PBM binding z-score [9] | PBM binding z-score [10]
23 | ATATGTTGGTTAAGGGTCATTCAGGTTGGTTCGC | 4.33 | 4.39 | 2.88 | 4.31 | 1.83 | 4.83 | 6.96 | 7.58 | 6.29 | 7.73
24 | ATCTCTAGATAAAAGTTCAGTGAATCCCGAGGAT | 0.0145 | 0.704 | 1.41 | 0.746 | 0.367 | 1.59 | 1.74 | 3.39 | 1.72 | 3.2
25 | ATATGTAGGCTAGCTGGGGTCATTCAGACTAGGC | 3.46 | 3.2 | 1.14 | 3.49 | -0.151 | 4.32 | 3.2 | 3.64 | 1.1 | 2.83
26 | AATACAGGGTCACTAGGCCAGTGTAGGTACGAAT | 5.94 | 5.39 | 1.08 | 3.91 | 0.765 | 5.69 | 7.83 | 6.59 | 3.05 | 5.85
27 | ACTAGCAGGCCAAGGGTCACTCACGATTAGTCCG | 2.5 | 2.67 | 0.186 | 2.74 | -0.177 | 4.69 | 7.31 | 6.69 | 5.72 | 6.89
28 | CAGCCTAGGTCAGCGCCAGTATAGGAGGAACGTT | 1.62 | 1.05 | -0.445 | 0.71 | -0.863 | 1.92 | 0.956 | 1.24 | -0.327 | 0.61
29 | CCTCGGCGGACAGAAGGTCAGAGCTGTCCGCTTT | 1.18 | 1.29 | -0.126 | 0.771 | -1.09 | 1.64 | -0.606 | 0.898 | -0.662 | -0.0722
30 | ACTATGAGTTGACTTAGGGCAACCGATACGACGC | 0.53 | 0.591 | 0.2 | 0.365 | 0.578 | 0.327 | 1.08 | 0.524 | 0.371 | 0.418
31 | CGGACTAGGTCATTGACAGGACAGTGAATAGTAA | 3.76 | 2.45 | 0.229 | 1.86 | -0.21 | 4.05 | 6.69 | 5.73 | 2.87 | 4.89
32 | CGTCCAAGGACATAGGAGGTCAGTGAAGACAGAT | 1.5 | 1.47 | 1.23 | 1.26 | -0.58 | 2.02 | 0.76 | 0.564 | 0.000734 | 0.268
33 | CCAGACAGGTGAGAAGCTAACTCAGCCTCGATTA | -0.201 | -0.31 | -0.163 | -0.228 | -0.869 | 0.155 | 0.347 | 0.159 | -0.632 | -0.0205
34 | ACTAGCAGGCGAAGTTTGGGTCACTCAAACAAAG | -0.1 | -0.222 | -0.509 | 0.307 | -0.961 | 1.22 | -0.19 | 0.0876 | -0.449 | -0.106
35 | TCCTATAGGTAAATGCTAGGTGAAAGTCCGATCT | 0.02 | 0.489 | -0.157 | 0.379 | -0.293 | 1.16 | 0.318 | 1.7 | 2.99 | 2.19
36 | ACTAGTTGGTCAACTGAGGTCACACACAATTCGG | 4.03 | 4.75 | 3.24 | 3.99 | 0.711 | 4.31 | 3.06 | 3.01 | 0.826 | 2.8
37 | ACTAGCAGGCTAAGGGTCACTCAAGATTAGTCCG | 2.37 | 2.99 | -0.0624 | 2.72 | -0.651 | 4.35 | 6.55 | 6.82 | 6.03 | 7.57
38 | CGTCAAAGTTTAACTAAGGTAACGTAAAGCACGC | 1.47 | 2.68 | 0.251 | 0.825 | 0.249 | 1.15 | 0.797 | 1.22 | 0.174 | 0.65
39 | CCTCACGGGTCACTCCAGGTTATAGCATCGGAGT | 4.64 | 7.34 | 1.76 | 5.28 | 0.129 | 4.16 | 2.19 | 2.85 | 0.902 | 1.92
40 | ACTAGCAGGCCAAGTTTGGGTCACCCAAACAAAG | 0.488 | 0.347 | -0.356 | 0.836 | -0.589 | 1.98 | 0.125 | 0.213 | -0.577 | -0.0867
41 | CGTCCAAGGTCAAAGGTCAGTGGAGAGATGACGG | 8.17 | 6.91 | 3.66 | 6.84 | 2.07 | 7.16 | 10.7 | 9.05 | 8.08 | 9.59
42 | ATATGTAGGTTATCGGGTCAATCAGTTTGCGCAT | 3.33 | 3.31 | 1.36 | 2.99 | 1.1 | 4.99 | 7.6 | 6.41 | 3.84 | 5.93
43 | ATCTCTAGGTAGAGATAGTTCAGTGAATGCAAAT | -0.234 | -0.0128 | 0.0165 | -0.111 | 0.0975 | 0.178 | 0.258 | 0.0156 | 0.0243 | 0.104
44 | CCTCGGAGGACAATAGGAGGTCAGAGCTGCCAGA | 0.746 | 2.4 | 3.23 | 1.38 | -0.2 | 1.87 | 0.443 | 0.389 | -0.612 | -0.255
